The values that follow come from PubChem BioAssay AID2314 (National Center for Advancing Translational Sciences (NCATS), 2010).

Molecules are shown by their SMILES. The campaign covered roughly 300,000 compounds. About 37,000 (12%) were called active. The sample holds actives, similar compounds and a random draw of the others, so the mix is not that of the screen. No stated cut-off is given here; in the data, active means max response mostly above about 13% (no sharp cut-off); inactive means mostly below about 14%.

The experiment can be described thus: Cycloheximide Counterscreen for Small Molecule Inhibitors of Shiga Toxin. Further: read at 38.3 µM for the half of the compounds with a filed dose; 0% is about no effect. Conditions: cell reporter, cycloheximide protein synthesis inhibition counterscreen; hits give high values.
As for `COc1cccc(CNC(=O)COc2cc(O)c3c(c2)OC(C)(C)CC3=O)c1`, the max response was 6.81% (inactive). With `Cc1c(C(=O)Nc2cccc(Cl)c2)cn2c(nc3ccccc32)c1C#N` the figure was -2.2% (inactive); with `COc1ccccc1C(=O)NNC(=O)c1ccc(NC(=O)c2ccccc2)cc1`, -2.29% (inactive). With `CCOC(=O)c1ccc(NNC(C)=O)c([N+](=O)[O-])c1` the figure was 16.3% (inactive); with `C#CCNC(=O)C1=C[C@@H](c2ccccc2)[C@H](CCCO)[C@@H](OCC)O1`, 0.207% (inactive); with `O=C(O)c1ccc(N=NN2CCOCC2)cc1`, 39% (active). With `O=C(Nc1ccccc1C(=O)N1CCCCC1)c1ccco1` the figure was -0.706% (inactive); with `CSc1ccc(NC(=O)/C=C/C(=O)O)cc1`, 6.1% (inactive). Take `O=C(Nc1ccc(N2CCOCC2)cc1)c1ccc(-c2ccccc2[N+](=O)[O-])o1`: the max response was 21.5% (inactive). With `c1ccc(Cc2cc[n+](Cc3ccccc3)cc2)cc1` the figure was -3.55% (inactive).

In the case of `C/C(=N\NC(=O)Cc1ccc(Cl)cc1)c1ccccn1`, the max response was -1.28% (inactive). With `COc1ccc2nc(Nc3nc(-c4cc5ccccc5oc4=O)cs3)sc2c1` the figure was 13.6% (active). The same measure for `Cc1ccc(CNC(=O)C2CCN(S(=O)(=O)c3ccc4nc5c(c(C(=O)O)c4c3)CC(C)CC5)CC2)cc1` (centres undefined): -2.65% (inactive); for `CC(C)(C)C(=O)N(Cc1ccccc1)c1ccccn1`: 0.801% (inactive); for `CSCc1nnc(NC(=O)c2ccc(S(=O)(=O)N3CCCCC3C)cc2)o1` (centres undefined): -2.84% (inactive). On to `OCCN1CCN(c2nnc(-c3ccccc3)c3ccccc23)CC1`, for which the max response was -4.91% (inactive). With `Cn1c(N)c(C(=O)COC(=O)/C=C/c2ccc(OC(F)F)cc2)c(=O)n(C)c1=O` the figure was 9.63% (inactive). With `COc1cccc(N(CC(=O)NC2CCCC2)C(=O)CCCC(=O)Nc2ccccn2)c1` the figure was -1.64% (inactive); with `COc1ccccc1-n1cnc2cc(C(=O)NCC3CCCO3)ccc21` (centres undefined), -2.15% (inactive). With `COc1ccc(C(=O)NNC(=S)NC(=O)c2ccccc2)cc1` the figure was 8.67% (inactive); with `COCc1c(C(=O)N/N=C(\C)c2ccncc2)nnn1-c1nonc1N`, -0.414% (inactive); with `CCOC(=O)CSc1nnc(NC(=O)C2CC(=O)N(c3ccc(F)cc3)C2)s1` (centres undefined), 4.08% (inactive). For `COc1cccc(NC(=O)N2CCC(NC(=O)C(Cc3cccc(C)c3)NC(C)=O)CC2)c1` (centres undefined), the max response is -0.694% (inactive). The same measure for `O=C(NCCS(=O)(=O)c1ccc(Br)cc1)c1ccccc1Cl`: -3.1% (inactive); for `CC(C)C[C@H](NC(=O)C1CC(=O)N(c2ccc3c(c2)OCCO3)C1)C(=O)NC1CCCC1` (some centres undefined): 6.36% (inactive); for `CN(C)CCN=c1cc(-c2ccccc2)oc2ccc(Cl)cc12`: 23.6% (active).

In the case of `CC(C)Cn1c(N2CCN(C(=O)/C=C/c3ccccc3)CC2)nc2ccccc21`, the max response was 3.07% (inactive).

With `CCn1cc(/C=C2/SC(=S)NC2=O)c(C)n1`, the max response is 2.94% (inactive). The same measure for `CCc1nc(SCC(=O)NNC(=O)c2ccc(C)cc2)c2ccccc2n1`: -3.44% (inactive); for `O=C(NCC(=O)N(Cc1cccs1)C(C(=O)NC1CCCCC1)c1ccco1)c1cccs1` (centres undefined): -2.31% (inactive).

Turning to `Cc1ccc(S(=O)(=O)N2CCN(c3ccccc3)CC2)cc1C`, the max response was -2.26% (inactive).

Consider `O=C(COC(=O)c1ccc(F)cc1)Nc1nc2ccc([N+](=O)[O-])cc2s1`, for which the max response is 0.781% (inactive). The same measure for `Cc1cccc(C)c1NC(=O)C1CCCN1C(=O)OC(C)(C)C` (centres undefined): 6.96% (inactive); for `CC(C)Cn1cnc2c1c(=O)n(CC(=O)NN)c(=O)n2Cc1ccccc1`: 0.845% (inactive); for `O=C(CCc1ccccc1)NCCc1cccs1`: 36.1% (active).

As for `CC(=O)Nc1cccc([N+](=O)[O-])c1`, the max response is 5.16% (inactive). The same measure for `CCOCCCNc1nc(-c2ccccc2)nc2ccccc12`: 7.13% (inactive); for `COc1ccc([N+](=O)[O-])cc1NCC(=O)c1ccc(C)cc1`: 20.4% (inactive); for `Cc1c(C)c(C)c2[nH]c(=S)[nH]c2c1C`: 0.294% (inactive). With `Cc1cc2c(C)nc(N/N=C/c3ccccc3)nc2o1` the figure was 38% (active). Take `CCn1c(=O)n(CC)c2cc(N3CCCC3)c(NC(=O)c3ccccc3Br)cc21`: the max response was -1.85% (inactive).

Regarding `OC(c1nc2ccc(F)cc2[nH]1)C(O)c1nc2ccc(F)cc2[nH]1` (centres undefined), the max response is -0.936% (inactive).

On to `COc1ccc(N(CC(=O)NCC2CCCO2)C(=O)CCC(=O)Nc2nccs2)c(OC)c1` (centres undefined), for which the max response is -4% (inactive). With `COC(=O)C1CCCCN1C(=O)c1ccc(OC2CCN(C(C)=O)CC2)c(OC)c1` (centres undefined) the figure was -4.09% (inactive); with `COc1ccc(-c2noc(CN(C)S(=O)(=O)c3ccc(C)cc3)n2)cc1`, -2.54% (inactive); with `COc1ccccc1N1CCN(C(=O)c2ccc(Cl)c(S(=O)(=O)N3CCCC3)c2)CC1`, 1.2% (inactive).

As for `CCOC(=O)c1cnc(-c2ccccc2)nc1Oc1ccc(C)cc1`, the max response was -0.445% (inactive).

For `C/C=N/NC(=O)CCCC(=O)N/N=C/C`, the max response was -6.46% (inactive). The same measure for `Cc1cc([N+](=O)[O-])ccc1NC(=O)C1CCCO1` (centres undefined): 3.91% (inactive); for `O=C(NCc1ccc2c(c1)OCO2)C12CC3CC(CC(C3)C1)C2`: -3.3% (inactive); for `C=CCNC(=O)c1ccc2c3n(nc2c1)-c1ccc(C)cc1CO3`: 34.5% (active). For the molecule `O=C1NC(c2cccc(Cl)c2)Nc2ccccc21` (centres undefined), the max response was 16% (active). In the case of `O=C(CNC(=O)C(c1ccccc1)c1ccccc1)N/N=C\c1ccc2c(c1)OCO2`, the max response is 35.9% (active). With `CC(=O)Nc1ccc(Oc2ccc3c(c2)C(=O)NC3=O)cc1` the figure was -1.54% (inactive); with `COc1ccc(-n2nnnc2SCC(=O)NCc2cccs2)cc1`, -3.1% (inactive); with `Cn1cccc1/C=N/NC(=O)CNc1cccc2ccccc12`, 4.6% (inactive). For `COc1ccccc1CN(C)c1nnnn1-c1ccccc1`, the max response was -3.28% (inactive). With `Cc1cc(/C=C2/C(=N)N3C(=NC2=O)SN=C3S(C)(=O)=O)c(C)n1-c1ccccc1` the figure was 28.8% (active); with `C=CCn1c(SCc2ccc(C(=O)NCCO)cc2)nc2ccccc2c1=O`, 0.679% (inactive). As to `Cc1ccc(C)c(NC(=O)c2cc(-c3cc(C)cc(C)c3O)n[nH]2)c1`, the max response is 5.99% (inactive). The same measure for `O=C(CO/N=C/c1ccc(OC(F)F)cc1)NCc1ccc(F)cc1`: -1.6% (inactive); for `O=C(NCCN1CCCC(O)C1)c1cc(COc2c(F)cccc2F)on1` (centres undefined): 9.93% (inactive); for `CN1CCN(C(=O)/C(=C\c2cccs2)NC(=O)c2cccs2)CC1`: 8.48% (inactive). Turning to `Cc1cc(C)cc(OCC(=O)NNC(=O)c2cc3ccccc3oc2=O)c1`, the max response is 24.7% (active). The same measure for `CN1/C(=C\C=C2\N=C(c3ccc(F)cc3)OC2=O)C(C)(C)c2ccccc21`: -1.91% (inactive). With `CS/C(=C\C(=O)c1ccco1)Nc1ccccc1Cl` the figure was 38.1% (active); with `CS(=O)(=O)c1sc(C(=O)NC(=S)Nc2ccc(OC(F)(F)F)cc2)c2c1C=CCC2`, 1.1% (inactive); with `CCCCC(CC)CNCc1cccn1CCN1CCOCC1` (centres undefined), -0.53% (inactive). With `Cn1nnc(NC(=O)CSc2ncn[nH]2)n1` the figure was -1.09% (inactive); with `COC(=O)COc1cccc2c(=O)n(CC(=O)NCc3ccccc3)ccc12`, -1.91% (inactive); with `O=C(NCCOc1ccccc1Cl)C(=O)Nc1ccccc1`, -6.33% (inactive).

Regarding `O=C(CN1C(=O)NC2(CCCCC2)C1=O)NCCc1c[nH]c2ccccc12`, the max response was -0.529% (inactive). The same measure for `CCCc1cc(C(=O)Nc2ccc(C(=O)OC)cc2)cs1`: 18.2% (active); for `C/C(N)=C(/C#N)C(=O)COC(=O)c1cc(-c2ccc(C)cc2)nc2ccccc12`: 32.1% (active). The same measure for `COC(=O)c1sc(NC(=S)NC(=O)c2ccc(C)cc2)nc1C`: 9.32% (inactive). `COc1ccc(N2CCN(C(=O)/C(C#N)=C/c3ccccc3)CC2)cc1`: the max response was 14.2% (active). With `O=C(NC(=S)NC1CCCCC1)c1ccc(Cl)cc1` the figure was -1.68% (inactive); with `O=C(Nn1cnc2ccccc2c1=O)c1ccc([N+](=O)[O-])cc1Cl`, 3.29% (inactive). With `CCOC(=O)c1c(C)[nH]c(C(=O)NCc2ccccc2OC)c1C` the figure was 17% (active); with `Cn1cc([N+](=O)[O-])c(C(=O)Nc2ccc3c(c2)OCCO3)n1`, 26.5% (active); with `CC1=C(C)CC(C(=O)NNC(=O)c2csc3c2CCC(C(C)(C)C)C3)C(C(=O)O)C1` (centres undefined), -0.879% (inactive).

On to `COc1ccc(-c2ccc(OC(=O)NC3CCS(=O)(=O)C3)cc2)cc1` (centres undefined), for which the max response is 28.5% (active). With `COc1ccc(OC)c(/C=C/C(=O)OCC(=O)Nc2ccc3c(c2)OCCO3)c1` the figure was 4.24% (inactive); with `Cc1ccc(N(C)C(=O)Oc2cccc3ccc(C)nc23)cc1`, -4.01% (inactive).

Take `COC(=O)CN1C(=O)[C@H]2[C@@H](/C=C/c3ccccc3)N3C(=O)CN(CC4CC4)C(=O)[C@@]3(Cc3ccccc3)[C@H]2C1=O`: the max response was 0.35% (inactive).

Regarding `O=C(Nc1cccc(Cl)c1)OCc1ccccn1`, the max response is 26.4% (inactive). Take `Cc1ccc(C(=O)Nc2c(C#N)c(C)c(C)n2Cc2ccccc2)cc1`: the max response was -2.66% (inactive). Regarding `Cc1cc(NC(=O)CCC2COc3ccccc3O2)no1` (centres undefined), the max response was 14.1% (active). With `COc1cc(OC)cc(C(=O)Nc2ncc3c(n2)CC(C)(C)CC3=O)c1` the figure was 9.17% (inactive). Take `Cc1cc(=O)[nH]c(Nc2cccc(Br)c2)n1`: the max response is -1.7% (inactive). Take `COCCOC(=O)c1sc(=S)n(CCOC)c1N`: the max response was -1.77% (inactive).

For the molecule `O=C(N=C1SC2CS(=O)(=O)CC2N1c1cc(Cl)ccc1Cl)C1CC1` (centres undefined), the max response is 8.54% (inactive). The same measure for `CCOC(=O)NNC(=O)c1ccc(Cl)cc1`: 6.53% (inactive).

Turning to `CC(C(=O)c1ccc(-c2ccccc2)cc1)[n+]1cccc(Br)c1` (centres undefined), the max response was -1.92% (inactive).
